Bioassay records as filed in PubChem BioAssay.
Vaccinia mCherry – qHTS for Stage-Specific Inhibitors of Vaccinia Orthopoxvirus: mCherry Reporter Primary qHTS; Vaccinia virus mCherry reporter infection, fluorescence; Potency, µM (series often up to 36.5 µM), actives largely listed as inhibitors; actives 0.63% (n = 310,000); calls by dose curve; tested in A549 cells; also: nearly all actives have a fitted effect of over 35% in size
HCV inhibitor – qHTS Assay for Inhibitors of Hepatitis C Virus (HCV); Huh7.5.1 HCVcc-Cre infection, luciferase reporter, 44 h; Potency, µM (top dose mostly 41.8 µM), usual class: inhibitors; actives 3.4% (n = 340,000); AID 651820, 2012; active = well fitted inhibition curve with a large enough effect; inconclusive = small, poorly fitted or top-dose-only effect, or another doubt; inactive = no such curve, though single readings can be large or run the other way
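Cells seeded at 1,000/well and cultured 4 h, then compounds added followed by HCVcc-Cre virus (~0.5 moi). After 44 h further culture, luciferase substrate was added, plates held 15 min at room temperature, and luminescence read for 15 sec.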
HCMV antiviral – qHTS Assay for inhibitors of the human cytomegalovirus (HCMV); HFF cells, HCMV-luciferase reporter, 72 h; active compounds read low; activity change, negative = inhibition, % at 57.5 µM; actives 4.5% (n = 410,000); in the data active = activity change below about -60%; inconclusive = no clear call, values can overlap the other calls; inactive = above about -39%
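Screen run at 2 compound doses on HFFs infected with reporter HCMV, MOI 1 PFU/cell. Luciferase activity from cell lysates at 72 h post infection gave inhibition relative to buffer-only and Salinomycin wells.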
VACV Venus inh – qHTS for Stage-Specific Inhibitors of Vaccinia Orthopoxvirus: Venus Reporter Primary qHTS; Vaccinia virus Venus reporter expression, fluorescence; Potency, µM (doses to about 36.5 µM), actives largely listed as inhibitors; actives 0.46% (n = 330,000); calls by dose curve; tested in A549 cells; also: nearly all actives have a fitted effect of over 30% in size
FMDV inh – High Throughput Screening for Foot and Mouth Disease Virus Antivirals; FMDV antiviral cell-based qHTS; Potency, µM (top dose mostly 57.9 µM), actives largely listed as inhibitors; actives 1.2% (n = 410,000); calls by dose curve; tested in HEK293T cells; also: read-out not given here; nearly all actives have a fitted effect of over 45% in size
Hits are given with their value; . = inactive; ? = inconclusive; / = no result shown; + = active, no number; ! = not confirmed by another sample; [ ] = remark or other dose. Most compounds without a hit are left out; they make up all but 7.3% or so of the library.

SMILES | Vaccinia mCherry | HCV inhibitor | HCMV antiviral | VACV Venus inh | FMDV inh
CN1C(=O)C(=Cc2ccc(OCCN(C)c3ccccn3)cc2)C(=O)N(C)C1=O | / | . | . | / | .
Cc1ccc(C(=O)Nc2ncc([N+](=O)[O-])s2)cc1 | / | ? | -70 | / | 8.9µM
Cc1ccc(OCC(=O)Nc2nnc(S(=O)(=O)N3c4ccccc4CC3C)s2)cc1 (stereo unspecified) | . | / | . | . | .
Cc1ccc(-n2[nH]c(C)c(C=Nc3ccc4[nH]c(=O)[nH]c4c3)c2=O)cc1C | / | ? | . | ? | ?
CC(=O)N(Cc1c(C)nn(-c2ccccc2)c1Cl)c1ccc(Cl)cc1 | / | ? | . | / | ?
O=C(Nc1ncc([N+](=O)[O-])s1)c1ccc2c(c1)OCO2 | . | . | -93 | . | 3.2µM
CCN(CC)S(=O)(=O)c1ccc(N2CCOCC2)c(NC(=O)c2ccccc2)c1 | . | . | . | . | .
CCOC(=O)c1ccc(NC(=O)C2CCN(S(=O)(=O)Cc3ccccc3)CC2)cc1 | . | / | . | . | .
COc1ccccc1-c1nnc(C2CCN(S(=O)(=O)c3ccc(CC(C)C)cc3)CC2)o1 | . | / | . | . | .
Fc1ccccc1N1CCN(c2c3c(nc4nncn24)CCC3)CC1 | . | / | . | . | ?
COC(=O)c1cc(=O)n(CCc2ccc(OC)cc2)c(=Nc2ccc(F)c(Cl)c2)s1 | . | ? | ? | . | 22µM
CC(=O)Nc1cc2oc3ccccc3c2cc1[N+](=O)[O-] | . | ? | -84 | . | .
CSc1ccc(-c2nc(CSCC(=O)NC3CC3)c(C)o2)cc1 | / | ? | . | / | .
CC(=O)Nc1ccc(N=Nc2ccccc2)cc1[N+](=O)[O-] | . | . | . | . | .
COc1ccc(N2CCN(S(=O)(=O)c3cc(C)ccc3OC)CC2)cc1 | ? | 2.82µM | . | . | .
COc1cccc2c1[C@@H]1CN(CCCCn3c(=O)[nH]c4c(sc5ncc(-c6ccccc6)nc54)c3=O)C[C@@H]1CO2 | ? | 3.5µM | . | ? | .
COc1ccc(C2Nc3ccccc3C(=O)N2c2ccccc2F)cc1COc1ccc(NC(C)=O)cc1 (stereo unspecified) | . | / | / | . | /
O=C(NCCC1=CCCCC1)c1cc(S(=O)(=O)N2CCOCC2)c(Cl)cc1Cl | . | . | . | . | .
Cc1ccc(C)c(CN2CCC(CNC(=O)c3cc4ccc5cccnc5c4[nH]3)CC2)c1 | ? | / | ? | . | .
COc1ccc(C(CC(=O)NCc2ccccc2Cl)N2Cc3ccccc3C2=O)cc1OC (stereo unspecified) | . | / | . | . | .
CNCCOc1ccccc1-c1ccccc1 | . | . | . | . | .
Cc1cccc(-n2ncc3c2CCCC3NC(=O)C2(C(N)=O)CC2)c1C (stereo unspecified) | ? | 1.58µM | . | . | ?
CS(=O)(=O)N1CCc2cc(C(=O)Nc3ccc(COCC(F)(F)F)cc3)ccc21 | / | 11µM | ? | / | ?
CC1(C)CC2CC(C)(CN2C(=O)COC(=O)c2ccccc2C(F)(F)F)C1 (stereo unspecified) | / | ? | + | / | .
Cc1c(/C(O)=C2/C(=O)C(=O)N(CCN3CCOCC3)C2c2ccccn2)cnn1-c1ccccc1 (stereo unspecified) | . | . | -78.2 | . | 1.41µM
SMILES | Vaccinia mCherry | HCV inhibitor | HCMV antiviral | VACV Venus inh | FMDV inh
Nc1nc(Nc2ccccc2)nc(NCc2ccccc2)c1[N+](=O)[O-] | ? | ? | -75 | ? | ?
CCOc1ccc(CC(=O)Nc2nnc3n2CCS3)cc1 | . | / | -60.7 | . | .
C[C@@]12C(=O)Nc3ccc(F)cc3C(=O)N1[C@H]1c3cc(Br)ccc3OC[C@@H]1[C@@H]2c1ccccc1 | . | ? | -70 | ? | .
CCOc1ccc(OCC)c(NC(=O)c2cc(S(=O)(=O)N3CCc4ccccc43)cn2C)c1 | . | / | . | . | .
COc1ccc(-n2c(=O)c3sc4ccccc4c3n(C)c2=O)cc1 | . | / | . | . | .
Cc1cc(=O)[nH]c(NN=Cc2cc(Br)ccc2O)n1 | 2µM | ? | -99.8 | ? | .
CCC(C)Sc1cc(-c2nc3ccccn3c2NC2CCCCC2)ccc1OC (stereo unspecified) | ? | ? | -88.2! | ? | ?
COc1ccc(-c2nc(CN(C)C(C)c3ccon3)c(C)o2)c(C)c1C (stereo unspecified) | . | 10µM | ? | . | .
COc1ccc(/C=C/C(=O)Oc2cc(O)cc(O)c2)cc1 | . | . | . | . | .
CN1C(=O)Cc2cc(S(=O)(=O)N3CCN(c4ccc(Cl)cc4)CC3)ccc21 | . | . | +! | . | .
Cc1ccc(/C(N)=N/OC(=O)c2ccc(C)cc2Cl)cc1 | . | ? | -79 | . | ?
Cc1ccc(S(=O)(=O)c2nc(N3CCOCC3)sc2Cl)cc1 | / | ? | . | . | .
COc1ccc(/C(C)=N/NC(=O)c2cccc(S(=O)(=O)N3CCCC3)c2)c(O)c1 | 5.6µM | 3.2µM | -90 | ? | .
O=C(Nc1nc2ccccc2s1)c1ccc(N2CCCCC2)c([N+](=O)[O-])c1 | . | ? | -71.5 | . | .
CSc1ccc(CNc2cccc3ccccc23)cc1 | . | ? | -64 | . | /
CCCCNC(=O)C(C)(C)n1cc(NC(=O)Cc2ccc(F)cc2)cn1 | / | / | . | / | /
O=C(CN1Cc2ccccc2C1=O)Nc1cc(F)ccc1F | . | / | . | . | .
Clc1ccc(OCc2nc(-c3ccccn3)no2)c(Br)c1 | . | ? | -60.6 | . | .
COc1ccc(CC(=O)Nc2nnc3n2CCS3)cc1 | . | / | . | . | .
COc1ccccc1C(=O)Nc1nnc(S(=O)(=O)N2CCCCC2)s1 | . | . | -73.3! | . | .
COc1ccc(N2CCN(CCCNS(=O)(=O)c3c(C)noc3/C=C/N(C)C)CC2)cc1 | / | 7.9µM | / | / | /
Cc1ccccc1Nc1c(-c2ccccn2)nc2ccccn12 | / | ? | -98 | / | ?
CCc1ccc2c(c1)C(=O)CCC2 | . | . | . | . | .
COc1ccc2c(c1)c1c(c(=O)n(-c3ccccc3)c(=O)n1CC(=O)Nc1ccc(F)cc1)n2C | . | / | . | . | .
COc1cc2c(cc1OC)C(C)N(C(=O)c1cc3c(C)cc(C)cc3[nH]1)CC2 (stereo unspecified) | . | 22.4µM | . | . | .
CC(=O)Nc1cc(-c2cccc(C(=O)NCCN(C)C)c2)cn2c(-c3ccccc3)cnc12 | ? | / | . | ? | .
Cc1onc(-c2c(F)cccc2Cl)c1C(=O)Nc1nccs1 | . | . | ? | . | .
CCCCN(C)C(=O)Cn1cnc2sc(C)c(S(=O)(=O)N3CCC(C)CC3)c2c1=O | . | / | . | . | .
Cc1ccc(C)c(Oc2ncnc(N)c2[N+](=O)[O-])c1 | . | . | ? | . | .
